Experimental data published in the supplement of paper PMC12669797.

Legend:
ES2 = test: cell viability relative to DMSO control (MTS) (fraction of DMSO control); higher = more viable cells / less growth inhibition; settings: 10 µM; 48 h
Method in brief: (§1)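 After 24 h of growth in 96-well plates at 5000 cells per well, TOV-21G and ES2 clear cell carcinoma cells were treated for 48 h with a 367-compound […] library at 10 µM final concentration. Cell viability was measured by MTS assay and expressed relative to vehicle control wells as a fraction.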

TOV-21G = test: as above; settings: 10 µM; 48 h
Method in brief: as §1

CC[C@@]1(O)C(=O)OCc2c1cc1n(c2=O)Cc2cc3ccccc3nc2-1 [Camptothecin]
cell viability (ES2): 0.527
cell viability (TOV-21G): 0.267

C[C@H](CCC(=O)O)C[C@H](C)C[C@H](C)C(=O)/C=C(\O)[C@H](C)C[C@H](C)C/C=C/[C@@H](C)[C@@H](O)[C@@H](C)[C@@H](O)C[C@@H]1CC[C@@](C)([C@H]2CC[C@@](C)([C@@H](C)O)O2)O1 [Ionomycin]
cell viability (ES2): 0.54
cell viability (TOV-21G): 0.501

CC(=O)N[C@H]1[C@@H](O[C@@H]2O[C@H](CC(O)[C@H]3O[C@@H](n4ccc(=O)[nH]c4=O)[C@H](O)[C@@H]3O)[C@H](O)[C@H](O)[C@H]2NC(=O)/C=C/CC(C)C)O[C@H](CO)[C@@H](N)[C@@H]1O (stereo partly specified) [Tunicamycin]
cell viability (ES2): 1.19
cell viability (TOV-21G): 1.03

CC1=C2C(=O)[C@H]3[C@@H](CC=C4C[C@@H](O)CC[C@@]43C)[C@@H]2CC[C@]12O[C@@H]1C[C@H](C)CN[C@H]1[C@H]2C [Jervine]
cell viability (ES2): 1.04
cell viability (TOV-21G): 1.64

C[C@@]12C(=O)OC(=O)[C@]1(C)[C@H]1CC[C@@H]2O1 [Cantharidin]
cell viability (ES2): 0.495
cell viability (TOV-21G): 0.403

CN(N=O)c1cc(O)ccc1O [Dephostatin]
cell viability (ES2): 1.14
cell viability (TOV-21G): 1.02

COc1ccc(C[C@H]2NC[C@H](O)[C@H]2OC(C)=O)cc1 [anisomycin]
cell viability (ES2): 0.394
cell viability (TOV-21G): 0.372

C=C1[C@@H](C)[C@H]2[C@H](Cc3ccccc3)NC(=O)[C@]23[C@H](OC(C)=O)/C=C/[C@@](C)(O)C(=O)[C@@H](C)C/C=C/[C@H]3[C@@H]1O [Cytochalasin D]
cell viability (ES2): 0.498
cell viability (TOV-21G): 0.472
